Source: the supplement of paper PMC10849652
The full data set covers some 8,800 targets. This sample favours those with a hit. About 0.5% of all pairs of compound and target were hits.

Legend:
Assay in all cases: log2 fold change, soluble protein after heating vs DMSO (PISA); higher = thermal stabilisation; K562 lysate, 10 uM; active = over 0.2 and 3.5 SD of the protein, either way, in both replicates (recomputed)
[1] = compound: C1=CC=C(C=C1)[C@H](COC2=CC3=C(C=C2)NC(=O)N3)NC(=O)C4=CC=CN(C4=O)CC5=CC(=C(C=C5)F)F
In short: (§1)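 Quantification was by TMTpro 16plex LC-MS/MS with equalised channel sums, applied to the supernatant after 21,000xg for 90 min. Samples were crude K562 extract at 1 mg/mL protein in PBS pH 7.4 with 1 mM MgCl2, treated with 10 μM compound for 30 min, heated for 3 min across 48°C-58°C, pooled and brought to 0.5% NP-40 at 4°C. Values are log-two fold changes in thermal stability relative to solvent controls, from duplicates.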

[2] = compound: CC1=C(SC2=C1C(=N[C@H](C3=NN=C(N32)C)CC(=O)N)C4=CC=C(C=C4)Cl)C
In short: as §1

[3] = compound: CC1=C2C(=CC=C1)N=C(N(C2=O)C3=CC=CC=C3C)CN4C=NC5=C(N=CN=C54)N
In short: as §1

[4] = compound: Cc1sc2c(c1C)C(c1ccc(Cl)cc1)=N[C@@H](CC(=O)OC(C)(C)C)c1nnc(C)n1-2
In short: as §1

[5] = compound: c1ccc([C@@H]2C[C@H]2NC2CCNCC2)cc1
In short: as §1

Measured: log2 fold change

TTC27 (UniProt Q6P3X3)
inactive: [1] -0.039 | [2] -0.021 | [3] 0.028 | [4] -0.019 | [5] 0.032

TPP2 (UniProt Q5VZU9)
inactive: [1] 0.004 | [2] -0.117 | [3] 0.001 | [4] 0.034 | [5] -0.08

TSPAN13 (UniProt O95857)
Sequence of UniProt O95857 (O95857 whole entry, looked up): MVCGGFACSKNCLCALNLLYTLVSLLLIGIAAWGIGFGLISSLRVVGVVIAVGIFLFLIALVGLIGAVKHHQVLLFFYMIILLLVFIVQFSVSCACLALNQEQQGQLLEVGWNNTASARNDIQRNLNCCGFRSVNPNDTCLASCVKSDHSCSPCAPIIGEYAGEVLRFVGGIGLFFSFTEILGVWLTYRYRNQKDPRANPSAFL
inactive: [1] 0.076 | [2] 0.025 | [3] -0.048 | [4] 0.187 | [5] -0.131

TPM1 (UniProt H7BYY1)
inactive: [1] -0.028 | [2] 0.017 | [3] 0.059 | [4] 0.031 | [5] 0.023

TUBGCP2 isoform 4 (UniProt Q9BSJ2)
inactive: [1] 0.009 | [2] -0.015 | [3] 0.035 | [4] 0.018 | [5] 0.097

THAP9 (UniProt Q9H5L6)
inactive: [1] 0.024 | [2] 0.039 | [3] 0.165 | [4] -0.194 | [5] -0.284

TRA2A (UniProt Q13595)
Sequence of UniProt Q13595 (Q13595 whole entry, looked up): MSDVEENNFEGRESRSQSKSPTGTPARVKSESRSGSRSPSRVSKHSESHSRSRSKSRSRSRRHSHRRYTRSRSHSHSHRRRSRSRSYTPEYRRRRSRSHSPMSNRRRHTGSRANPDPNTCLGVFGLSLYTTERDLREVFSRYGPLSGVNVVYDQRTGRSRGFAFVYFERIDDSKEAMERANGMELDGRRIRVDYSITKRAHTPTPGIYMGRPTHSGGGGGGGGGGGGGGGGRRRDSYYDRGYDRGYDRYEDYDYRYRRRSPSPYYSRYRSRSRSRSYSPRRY
inactive: [1] -0.076 | [2] 0.065 | [3] 0.034 | [4] -0.054 | [5] 0.004

TRAPPC10 (UniProt P48553)
inactive: [1] -0.014 | [2] -0.015 | [3] 0.033 | [4] -0.004 | [5] -0.012

TYW3 (UniProt Q6IPR3)
inactive: [1] 0.082 | [2] 0.006 | [3] 0.065 | [4] -0.029 | [5] -0.067

TTL (UniProt Q8NG68)
inactive: [1] 0.004 | [2] -0.029 | [3] 0.145 | [4] 0.014 | [5] 0.104

TTI2 (UniProt Q6NXR4)
inactive: [1] -0.044 | [2] 0.009 | [3] 0.033 | [4] -0.035 | [5] 0.024

TRIP13 (UniProt Q15645)
inactive: [1] 0.006 | [2] 0.015 | [3] 0.018 | [4] 0.01 | [5] 0.049

UBR1 (UniProt Q8IWV7)
inactive: [1] -0.032 | [2] 0.002 | [3] -0.026 | [4] 0.026 | [5] 0

TNIK isoform 4 (UniProt Q9UKE5)
inactive: [1] 0.015 | [2] -0.002 | [3] -0.017 | [4] -0.032 | [5] -0.076

TPM4 (UniProt P67936)
Sequence of UniProt P67936 (P67936 whole entry, looked up): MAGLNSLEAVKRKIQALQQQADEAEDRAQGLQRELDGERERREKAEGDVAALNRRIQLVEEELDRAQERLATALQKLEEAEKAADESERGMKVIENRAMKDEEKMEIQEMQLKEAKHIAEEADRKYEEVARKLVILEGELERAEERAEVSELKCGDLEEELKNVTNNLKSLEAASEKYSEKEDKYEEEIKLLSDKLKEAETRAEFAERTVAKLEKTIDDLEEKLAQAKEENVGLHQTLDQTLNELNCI
inactive: [1] -0.003 | [2] 0.057 | [3] -0.021 | [4] -0.025 | [5] -0.04

TUBE1 (UniProt Q9UJT0)
Sequence of UniProt Q9UJT0 (Q9UJT0 whole entry, looked up): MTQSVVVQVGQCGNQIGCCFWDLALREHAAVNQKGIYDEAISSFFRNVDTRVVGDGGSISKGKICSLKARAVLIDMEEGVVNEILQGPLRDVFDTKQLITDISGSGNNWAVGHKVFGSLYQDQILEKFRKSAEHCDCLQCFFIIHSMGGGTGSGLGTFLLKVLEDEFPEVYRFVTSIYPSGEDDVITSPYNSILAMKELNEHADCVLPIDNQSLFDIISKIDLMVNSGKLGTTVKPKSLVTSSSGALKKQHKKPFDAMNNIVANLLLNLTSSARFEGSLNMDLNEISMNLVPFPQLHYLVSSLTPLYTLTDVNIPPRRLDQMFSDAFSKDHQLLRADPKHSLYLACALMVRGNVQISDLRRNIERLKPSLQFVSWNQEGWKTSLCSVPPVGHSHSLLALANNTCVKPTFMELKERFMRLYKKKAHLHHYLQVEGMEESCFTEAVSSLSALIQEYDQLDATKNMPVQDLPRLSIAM
inactive: [1] -0.019 | [2] 0.003 | [3] 0.019 | [4] -0.064 | [5] 0.107

TLE3 isoform 4 (UniProt Q04726)
Sequence of UniProt Q04726 (Q04726 whole entry, looked up): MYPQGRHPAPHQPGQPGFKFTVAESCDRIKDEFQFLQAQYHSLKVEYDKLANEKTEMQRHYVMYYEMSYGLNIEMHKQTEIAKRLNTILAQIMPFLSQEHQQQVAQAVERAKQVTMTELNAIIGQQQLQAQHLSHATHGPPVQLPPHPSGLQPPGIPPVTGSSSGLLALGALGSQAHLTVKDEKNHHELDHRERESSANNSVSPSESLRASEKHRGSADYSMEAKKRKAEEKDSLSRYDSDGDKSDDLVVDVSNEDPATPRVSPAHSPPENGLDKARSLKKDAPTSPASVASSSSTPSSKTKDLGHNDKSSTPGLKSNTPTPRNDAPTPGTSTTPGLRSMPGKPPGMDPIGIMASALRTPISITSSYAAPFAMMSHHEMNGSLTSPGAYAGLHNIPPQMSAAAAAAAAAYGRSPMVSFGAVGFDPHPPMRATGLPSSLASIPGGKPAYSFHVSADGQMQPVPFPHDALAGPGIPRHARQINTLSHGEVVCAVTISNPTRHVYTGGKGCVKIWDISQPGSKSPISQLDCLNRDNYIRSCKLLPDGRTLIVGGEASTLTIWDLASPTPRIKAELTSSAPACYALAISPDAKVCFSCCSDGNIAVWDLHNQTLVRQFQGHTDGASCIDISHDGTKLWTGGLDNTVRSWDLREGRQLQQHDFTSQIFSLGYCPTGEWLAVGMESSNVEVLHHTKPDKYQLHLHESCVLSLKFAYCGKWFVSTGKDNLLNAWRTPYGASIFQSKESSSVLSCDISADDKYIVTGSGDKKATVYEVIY
inactive: [1] 0.01 | [2] -0.033 | [3] 0.024 | [4] 0.025 | [5] 0.007

TRAPPC9 isoform 2 (UniProt Q96Q05)
Sequence of UniProt Q96Q05 (Q96Q05 whole entry, looked up): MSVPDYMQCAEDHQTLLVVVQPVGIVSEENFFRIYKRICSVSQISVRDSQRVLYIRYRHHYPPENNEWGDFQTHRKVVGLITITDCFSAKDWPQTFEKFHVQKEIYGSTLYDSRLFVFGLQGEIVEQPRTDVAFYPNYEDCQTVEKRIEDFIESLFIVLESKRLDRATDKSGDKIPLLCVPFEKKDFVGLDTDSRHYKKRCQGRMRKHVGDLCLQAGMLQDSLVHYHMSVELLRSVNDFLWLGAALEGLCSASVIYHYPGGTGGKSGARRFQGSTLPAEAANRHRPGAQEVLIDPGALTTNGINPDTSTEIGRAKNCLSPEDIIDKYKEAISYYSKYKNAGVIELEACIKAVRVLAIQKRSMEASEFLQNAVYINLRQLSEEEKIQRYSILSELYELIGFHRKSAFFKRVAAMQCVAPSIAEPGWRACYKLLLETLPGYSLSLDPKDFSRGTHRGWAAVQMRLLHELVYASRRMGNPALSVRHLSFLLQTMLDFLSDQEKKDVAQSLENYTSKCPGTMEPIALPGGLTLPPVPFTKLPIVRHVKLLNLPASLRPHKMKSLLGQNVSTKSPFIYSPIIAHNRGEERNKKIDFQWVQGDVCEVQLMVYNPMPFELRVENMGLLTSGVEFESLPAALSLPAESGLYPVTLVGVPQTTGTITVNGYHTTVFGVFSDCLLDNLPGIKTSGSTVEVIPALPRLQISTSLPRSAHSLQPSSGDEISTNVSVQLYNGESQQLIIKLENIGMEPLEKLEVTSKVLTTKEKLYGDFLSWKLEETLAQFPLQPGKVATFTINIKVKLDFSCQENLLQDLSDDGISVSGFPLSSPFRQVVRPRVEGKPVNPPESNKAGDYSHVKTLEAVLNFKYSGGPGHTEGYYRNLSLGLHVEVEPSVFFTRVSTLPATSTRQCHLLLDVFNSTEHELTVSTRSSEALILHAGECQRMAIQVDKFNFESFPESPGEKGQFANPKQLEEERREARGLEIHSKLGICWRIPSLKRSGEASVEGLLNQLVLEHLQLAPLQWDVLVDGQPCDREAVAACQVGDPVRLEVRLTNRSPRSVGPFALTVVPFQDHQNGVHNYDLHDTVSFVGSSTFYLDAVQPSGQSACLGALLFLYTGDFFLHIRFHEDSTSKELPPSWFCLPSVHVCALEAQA
inactive: [1] 0.001 | [2] 0.05 | [3] 0 | [4] 0.055 | [5] -0.042

TIMM44 (UniProt O43615)
Sequence of UniProt O43615 (O43615 whole entry, looked up): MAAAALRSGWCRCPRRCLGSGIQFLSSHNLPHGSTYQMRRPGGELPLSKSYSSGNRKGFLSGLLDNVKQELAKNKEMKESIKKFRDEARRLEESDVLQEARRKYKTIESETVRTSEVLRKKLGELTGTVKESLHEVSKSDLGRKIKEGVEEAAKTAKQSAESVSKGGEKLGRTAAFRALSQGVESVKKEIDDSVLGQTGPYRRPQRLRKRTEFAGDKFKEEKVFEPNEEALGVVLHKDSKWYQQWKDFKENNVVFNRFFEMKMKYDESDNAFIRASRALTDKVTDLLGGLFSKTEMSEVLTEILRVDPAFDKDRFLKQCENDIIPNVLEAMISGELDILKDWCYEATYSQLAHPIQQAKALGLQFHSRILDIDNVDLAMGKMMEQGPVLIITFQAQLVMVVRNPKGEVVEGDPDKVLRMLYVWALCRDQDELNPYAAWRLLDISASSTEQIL
inactive: [1] -0.062 | [2] 0 | [3] 0.034 | [4] -0.035 | [5] -0.003

TGOLN2 isoform 7 (UniProt O43493)
Sequence of UniProt O43493 (O43493 whole entry, looked up): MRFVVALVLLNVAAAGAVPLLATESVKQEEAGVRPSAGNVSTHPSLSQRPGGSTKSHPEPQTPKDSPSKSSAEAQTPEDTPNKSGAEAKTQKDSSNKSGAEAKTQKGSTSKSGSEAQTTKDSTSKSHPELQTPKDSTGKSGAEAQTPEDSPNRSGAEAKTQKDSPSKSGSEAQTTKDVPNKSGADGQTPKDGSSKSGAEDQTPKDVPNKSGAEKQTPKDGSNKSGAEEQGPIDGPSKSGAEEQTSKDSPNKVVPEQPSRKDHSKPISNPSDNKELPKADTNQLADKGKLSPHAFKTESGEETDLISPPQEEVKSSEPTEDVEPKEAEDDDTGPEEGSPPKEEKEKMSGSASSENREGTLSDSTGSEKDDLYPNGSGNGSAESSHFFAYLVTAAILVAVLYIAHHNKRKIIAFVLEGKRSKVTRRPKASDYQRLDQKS
inactive: [1] 0.065 | [2] -0.029 | [3] -0.015 | [4] -0.017 | [5] -0.069

TPM1 isoform 4 (UniProt P09493)
Sequence of UniProt P09493 (P09493 whole entry, looked up): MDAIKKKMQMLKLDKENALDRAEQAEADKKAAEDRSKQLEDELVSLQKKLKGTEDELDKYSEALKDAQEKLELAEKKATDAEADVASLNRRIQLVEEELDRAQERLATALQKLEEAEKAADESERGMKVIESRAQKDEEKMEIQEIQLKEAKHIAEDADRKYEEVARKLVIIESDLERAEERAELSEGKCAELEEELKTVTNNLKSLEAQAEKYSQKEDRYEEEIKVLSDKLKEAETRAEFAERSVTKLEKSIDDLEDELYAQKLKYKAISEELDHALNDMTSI
inactive: [1] -0.008 | [2] -0.012 | [3] 0 | [4] 0.003 | [5] 0.056

TUBB3 (UniProt Q13509)
inactive: [1] 0.014 | [2] -0.005 | [3] 0.008 | [4] 0.008 | [5] 0.01

TRAF7 (UniProt Q6Q0C0)
Sequence of UniProt Q6Q0C0 (Q6Q0C0 whole entry, looked up): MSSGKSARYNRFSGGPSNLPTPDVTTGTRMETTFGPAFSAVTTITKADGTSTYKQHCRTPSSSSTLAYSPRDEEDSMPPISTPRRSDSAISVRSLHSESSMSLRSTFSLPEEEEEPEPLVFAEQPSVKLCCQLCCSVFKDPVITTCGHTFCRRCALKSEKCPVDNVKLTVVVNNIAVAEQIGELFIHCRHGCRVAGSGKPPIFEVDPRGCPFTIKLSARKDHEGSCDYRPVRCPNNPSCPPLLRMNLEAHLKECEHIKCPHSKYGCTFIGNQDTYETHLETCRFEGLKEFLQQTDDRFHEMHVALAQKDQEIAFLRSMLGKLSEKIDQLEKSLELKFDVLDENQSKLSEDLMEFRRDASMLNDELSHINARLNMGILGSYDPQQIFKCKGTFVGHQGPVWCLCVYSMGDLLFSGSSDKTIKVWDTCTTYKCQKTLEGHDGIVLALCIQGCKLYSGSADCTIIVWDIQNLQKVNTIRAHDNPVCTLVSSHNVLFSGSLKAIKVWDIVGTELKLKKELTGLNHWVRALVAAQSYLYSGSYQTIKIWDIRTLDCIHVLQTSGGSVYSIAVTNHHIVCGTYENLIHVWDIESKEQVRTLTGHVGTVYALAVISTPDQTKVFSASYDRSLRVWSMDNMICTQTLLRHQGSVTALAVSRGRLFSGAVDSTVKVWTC
inactive: [3] 0.007 | [4] -0.005 | [5] 0.238

TCF4 (UniProt P15884)
inactive: [4] 0.047 | [5] 0.091
